This is a sample that favours compounds with a hit; in the whole collection about 0.57% have one here.
BioA inh – BioA (M. tuberculosis) enzyme inhibition | inhibition, % at 9.99 µM | hit rate 0.096% among 360,000 | purified M. tuberculosis BioA enzyme, plate reader; in the data active = inhibition above about 40%
TcdB inh – inhibitors of Clostridioides difficile toxin B glycohydrolase. P18177. TcdB glycohydrolase enzymatic assay, plate reader. inhibition, % at 9.99 µM. hit rate 0.24% among 350,000. AID 652162; in the data active = inhibition above about 10%
Target sequence (P18177 whole entry, looked up): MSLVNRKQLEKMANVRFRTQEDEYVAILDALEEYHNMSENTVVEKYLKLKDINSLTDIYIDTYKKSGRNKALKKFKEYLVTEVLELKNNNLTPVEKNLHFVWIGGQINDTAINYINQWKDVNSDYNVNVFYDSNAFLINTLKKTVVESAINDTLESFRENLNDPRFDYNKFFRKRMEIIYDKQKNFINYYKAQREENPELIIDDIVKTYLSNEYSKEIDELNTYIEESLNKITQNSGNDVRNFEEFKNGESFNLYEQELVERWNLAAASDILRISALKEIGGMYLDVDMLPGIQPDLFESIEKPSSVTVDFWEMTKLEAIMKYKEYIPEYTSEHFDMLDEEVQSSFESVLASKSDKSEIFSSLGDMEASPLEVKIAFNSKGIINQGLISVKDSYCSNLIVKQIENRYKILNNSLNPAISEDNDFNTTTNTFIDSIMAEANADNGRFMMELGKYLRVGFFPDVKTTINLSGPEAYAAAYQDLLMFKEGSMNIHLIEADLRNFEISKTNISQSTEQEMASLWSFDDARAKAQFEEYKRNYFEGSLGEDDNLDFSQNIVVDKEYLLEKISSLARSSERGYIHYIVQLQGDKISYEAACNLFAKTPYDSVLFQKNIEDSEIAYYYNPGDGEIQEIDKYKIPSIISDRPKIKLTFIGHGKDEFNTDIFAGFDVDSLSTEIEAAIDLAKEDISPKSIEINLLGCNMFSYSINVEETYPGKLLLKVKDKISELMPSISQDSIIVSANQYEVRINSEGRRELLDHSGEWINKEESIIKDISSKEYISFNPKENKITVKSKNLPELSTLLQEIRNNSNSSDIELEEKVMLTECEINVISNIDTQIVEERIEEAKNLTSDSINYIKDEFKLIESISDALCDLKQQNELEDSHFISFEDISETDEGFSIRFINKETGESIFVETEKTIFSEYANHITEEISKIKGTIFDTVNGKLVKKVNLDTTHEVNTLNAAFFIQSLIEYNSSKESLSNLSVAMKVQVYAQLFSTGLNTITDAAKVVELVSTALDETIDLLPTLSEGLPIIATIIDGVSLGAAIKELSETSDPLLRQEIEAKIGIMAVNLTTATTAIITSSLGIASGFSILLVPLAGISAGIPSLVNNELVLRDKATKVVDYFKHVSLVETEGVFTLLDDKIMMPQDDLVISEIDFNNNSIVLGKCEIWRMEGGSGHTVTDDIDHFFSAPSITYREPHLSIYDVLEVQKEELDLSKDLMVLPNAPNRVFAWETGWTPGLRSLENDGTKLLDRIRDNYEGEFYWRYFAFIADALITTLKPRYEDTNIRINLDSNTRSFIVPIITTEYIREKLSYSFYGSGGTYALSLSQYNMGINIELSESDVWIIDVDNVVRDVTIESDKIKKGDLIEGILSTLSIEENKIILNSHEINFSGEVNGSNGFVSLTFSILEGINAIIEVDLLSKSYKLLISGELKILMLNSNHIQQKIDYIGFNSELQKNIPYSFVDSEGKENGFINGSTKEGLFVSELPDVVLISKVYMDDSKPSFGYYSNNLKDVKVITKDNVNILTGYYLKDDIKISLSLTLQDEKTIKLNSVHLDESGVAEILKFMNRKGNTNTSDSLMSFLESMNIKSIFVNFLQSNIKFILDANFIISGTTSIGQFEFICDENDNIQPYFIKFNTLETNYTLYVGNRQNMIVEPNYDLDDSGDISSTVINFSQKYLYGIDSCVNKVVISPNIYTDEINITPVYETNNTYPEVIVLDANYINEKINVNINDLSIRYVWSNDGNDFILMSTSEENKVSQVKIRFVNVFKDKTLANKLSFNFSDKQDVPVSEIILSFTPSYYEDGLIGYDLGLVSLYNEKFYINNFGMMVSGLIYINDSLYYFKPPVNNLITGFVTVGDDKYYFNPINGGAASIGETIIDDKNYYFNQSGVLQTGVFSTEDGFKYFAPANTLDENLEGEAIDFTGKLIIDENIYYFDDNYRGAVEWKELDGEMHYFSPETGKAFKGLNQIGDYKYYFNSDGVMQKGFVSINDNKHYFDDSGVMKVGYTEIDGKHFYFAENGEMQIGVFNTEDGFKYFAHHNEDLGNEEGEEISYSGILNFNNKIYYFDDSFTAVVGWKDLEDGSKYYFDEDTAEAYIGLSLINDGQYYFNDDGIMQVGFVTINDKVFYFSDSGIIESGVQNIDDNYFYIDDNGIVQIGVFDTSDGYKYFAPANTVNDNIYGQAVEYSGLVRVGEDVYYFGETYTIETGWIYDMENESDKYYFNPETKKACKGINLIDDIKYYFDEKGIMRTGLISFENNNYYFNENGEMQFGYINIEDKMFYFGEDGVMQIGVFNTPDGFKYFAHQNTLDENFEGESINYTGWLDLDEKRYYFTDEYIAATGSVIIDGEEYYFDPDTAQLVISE
Yp Topo-I inh – Y. pestis Topo-I inhibition via cleavage products | Y. pestis Topo-I cleavage product accumulation, plate reader | activity, % at 10 µM | hit rate 0.064% among 360,000 | AID 504884; in the data active = activity above about 50%, passing the limit was not always enough
PrP 5UTR inh – suppresses PrP 5' UTR mRNA reporter expression | cell-based PrP 5' UTR mRNA reporter, plate reader | inhibition, % (no concentration beside the values) | hit rate 0.35% among 340,000; in the data active = inhibition above about 52%; note: 0 = median of the neutral control wells
Numbers without * were called inactive; ? = inconclusive; . = no result given.

SMILES	BioA inh	TcdB inh	Yp Topo-I inh	PrP 5UTR inh
CC(=O)NCCNC(=O)C1Cc2c(-c3ccccc3Oc3ccccc3)ccnc2O1 (stereo unspecified)	7	4	22	.
CCCNC(=O)C1CC(=O)N(c2ccc(OCC)cc2)C1 (stereo unspecified)	-1	11*	11	-6
CCC(=O)Nc1ccc2c(c1)OC[C@H](C)N(Cc1nccs1)C[C@H](C)[C@H](OC)CN(C)C2=O	.	1	.	.
COC(=O)C[C@@H]1CC[C@H](NS(=O)(=O)c2ccccc2F)[C@H](CO)O1	-2	-1	.	.
C[C@@H]1CCCCO[C@H](CN(C)C)[C@H](C)CN([C@H](C)CO)C(=O)c2cc(NC(=O)Nc3ccc4c(c3)OCO4)ccc2O1	2	-2	.	.
CC(C)c1ccc(-c2nnn(CCC(=O)O)n2)cc1	0	.	9	73*
COc1ccccc1-n1c(SCC(=O)N(C)C2CCS(=O)(=O)C2)nc2ccccc2c1=O (stereo unspecified)	?	.	-4	-30
Cn1c(=O)[nH]c(=O)c2c1[nH]c(=S)n2Cc1ccc(Cl)cc1	-4	14*	2	-14
NC(=O)C1(Nc2ccc(-c3ccc(Br)cc3)cc2)CCCC1	.	11*	-3	50
Cc1cc2nc3ccc(=[N+](C)C)cc-3sc2cc1N	.	.	419*	-22
COc1cc2c(cc1N)-c1ccc(N)cc1C2=O	-1	20*	-32	.
CC(C)N1CC2=C(OC(N)=C(C#N)C2c2cccnc2)/C(=C/c2cccnc2)C1 (stereo unspecified)	43*	.	5	-13
CO[C@H]1CN(C)C(=O)c2cc(NC(=O)c3cccc(F)c3)ccc2OC[C@@H](C)N(CC2CC2)C[C@H]1C	-1	0	.	.
CCC(=O)c1ccc2c(c1)OCCO2	.	-1	1	4
COCC#Cc1ccc2c(c1)O[C@@H](CN(C)C(=O)CC1CC1)[C@H](C)CN([C@@H](C)CO)S2(=O)=O	-1	13*	.	.
Cc1ccc2c(C)c3ccc4ccccc4c3c[n+]2c1	.	11*	-33	-19
COc1ccc2c3c([nH]c2c1)[C@H](CO)N(C(=O)Nc1ccc(F)cc1)CC31CN(C(=O)Nc2ccccc2)C1	.	0	.	.
CC(N)C(=O)NC(C(=O)N1CCCC1C(=O)NC(c1ccccc1)c1ccccc1)C(C)C (stereo unspecified)	0	11*	-4	-21
COc1ccc(CNC(=S)Nc2ccc(OC)cc2)cc1	.	.	7	2
COC(=O)c1ccc(Cn2cnc3c(sc4nc(N5CCOCC5)c5c(c43)CCCC5)c2=O)o1	-1	.	52*	-8
O=c1c2oc3nc4c(cc3c2ncn1CCCc1ccccc1)CCCC4	.	11*	-2	-41
CCOc1ccc2ccccc2c1/C=N/NC(=O)c1ccncc1	-1	11*	20	-10
COCCCNC(=O)C1CCN(S(=O)(=O)c2c(C)noc2/C=C\c2ccc(OC)cc2)CC1	0	.	6	-19
CC(C)NC(=O)N(C)C[C@H]1Oc2ccc(NC(=O)Nc3ccc(F)cc3)cc2C(=O)N([C@@H](C)CO)C[C@@H]1C	1	0	.	.
Cn1c(=O)[nH]c(=O)c2c1[nH]c(=S)n2CCCc1ccccc1	-2	12*	2	-91
SMILES	BioA inh	TcdB inh	Yp Topo-I inh	PrP 5UTR inh
CC(=O)N1[C@H](CO)[C@H](c2ccc(C3=CCCC3)cc2)C12CN(C(=O)C1CC1)C2	.	0	.	.
O=C(NC(=S)Nc1cc([N+](=O)[O-])ccc1O)c1cccnc1	.	0	2	55*
CCCC#Cc1ccc2c(c1)O[C@@H](CN(C)S(=O)(=O)c1cccc(OC)c1)[C@@H](C)CN([C@@H](C)CO)S2(=O)=O	3	0	.	.
COC(=O)C[C@@H]1CC[C@H]2[C@@H](COC[C@@H](O)CN2C(=O)Nc2cccc(F)c2)O1	5	-1	.	.
O=C(c1ccc(N2CCOCC2)cc1)N1CCCC(Nc2ccccc2)C1 (stereo unspecified)	-1	0	6	-8
Cc1ccccc1[N+](=O)[O-]	-1	1	3	-11
CN(C)CCNC(=O)c1cc2c(s1)-c1ccc(Cl)cc1SC2	0	12*	-30	17
O=C(N[C@@H]1CC[C@H](CCNS(=O)(=O)c2ccc(F)cc2)O[C@@H]1CO)C1CC1	0	0	.	.
O=C(C[C@@H]1C[C@@H]2c3cc(NC(=O)c4cccnc4)ccc3O[C@@H]2[C@H](CO)O1)NCc1ccccn1	33	1	.	.
CCOC(=O)c1[nH]nc(-c2cc(CC)c(O)cc2O)c1-c1cscn1	-1	15*	-3	-6
COCCCn1c(-c2ccc(OC)cc2)cc(C(=O)NC2CCCCCCC2)c1C	.	0	56*	-14

Assay outcomes as filed in PubChem BioAssay.
